Screening data (PubChem)
POLK inh: qHTS for Inhibitors of Polymerase Kappa. Potency, µM (series often up to 107 µM), inactives show at the top dose activity, negative = inhibition, actives largely listed as inhibitors. 0.53% of 400,000 active. purified Pol kappa, fluorescent DNA synthesis assay, 10 min; note: potency is the fitted concentration of half-maximal effect; % is set by controls: 0 for no effect and ±100 for the full control effect
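Fluorescent qHTS in 1536-well format: enzyme (10 nM) and compound sat 15 min at room temperature before 50 nM substrate (final) was added. Signal taken at 0 and 10 min; no-enzyme buffer wells were negative controls.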
POLB inh: qHTS Assay for Inhibitors of DNA Polymerase Beta. Pol beta primer extension/strand displacement, fluorescence kinetic. Potency, µM (top dose mostly 114 µM), inactives show at the highest dose activity change, negative = inhibition, most hits filed as inhibitors. P06746. 1.3% of 340,000 active; note: potency is the fitted concentration of half-maximal effect; % is set by controls: 0 for no effect and ±100 for the full control effect
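Reaction started by 50 nM substrate onto compound-treated Pol beta (10 nM, 15 min preincubation, room temperature); plates read at 0 min and 10 min. Normalized concentration-effect data fitted by four-parameter Hill equation.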
WRN inhibitor: qHTS for Inhibitors of WRN Helicase. WRN helicase unwinding, fluorescent forked duplex, kinetic. Potency, µM (top dose mostly 114 µM), for inactives: top-dose activity change, negative = inhibition, most hits filed as inhibitors. 0.46% of 360,000 active. AID 651768, 2012; note: potency is the fitted concentration of half-maximal effect; % is set by controls: 0 for no effect and ±100 for the full control effect; nearly all actives have a fitted effect of over 55% in size
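Kinetic fluorescence helicase assay: unwinding of a quenched forked DNA duplex (100 nM final) with 2 mM ATP final raises red fluorescence (525/598 nm). Compounds sat 15 min at room temperature with 20 nM WRN beforehand.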
POLI inh: qHTS for Inhibitors of Polymerase Iota; Potency, µM (titrated, usually from 115 µM), inactives show top-dose activity, negative = inhibition, hits mostly inhibitors; 1% of 390,000 active; Pol iota fluorescent replication assay, 10 min; note: potency is the fitted concentration of half-maximal effect
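Pol iota at 10 nM preincubated 15 min with compounds at room temperature; reaction started with fluorescent substrate, 50 nM final. Fluorescence read kinetically at 0 and 10 min; buffer-only wells as negative control.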
Pol eta inh: qHTS for Inhibitors of Polymerase Eta; recombinant Pol eta, fluorescent DNA replication assay; Potency, µM (doses to about 114 µM), for inactives: at the highest dose activity change, negative = inhibition, most hits filed as inhibitors; DNA polymerase eta (Homo sapiens), Q9Y253; 1.2% of 390,000 active; AID 588591, 2011; note: potency is the fitted concentration of half-maximal effect; % is set by controls: 0 for no effect and ±100 for the full control effect
Target sequence (Q9Y253 whole entry, looked up): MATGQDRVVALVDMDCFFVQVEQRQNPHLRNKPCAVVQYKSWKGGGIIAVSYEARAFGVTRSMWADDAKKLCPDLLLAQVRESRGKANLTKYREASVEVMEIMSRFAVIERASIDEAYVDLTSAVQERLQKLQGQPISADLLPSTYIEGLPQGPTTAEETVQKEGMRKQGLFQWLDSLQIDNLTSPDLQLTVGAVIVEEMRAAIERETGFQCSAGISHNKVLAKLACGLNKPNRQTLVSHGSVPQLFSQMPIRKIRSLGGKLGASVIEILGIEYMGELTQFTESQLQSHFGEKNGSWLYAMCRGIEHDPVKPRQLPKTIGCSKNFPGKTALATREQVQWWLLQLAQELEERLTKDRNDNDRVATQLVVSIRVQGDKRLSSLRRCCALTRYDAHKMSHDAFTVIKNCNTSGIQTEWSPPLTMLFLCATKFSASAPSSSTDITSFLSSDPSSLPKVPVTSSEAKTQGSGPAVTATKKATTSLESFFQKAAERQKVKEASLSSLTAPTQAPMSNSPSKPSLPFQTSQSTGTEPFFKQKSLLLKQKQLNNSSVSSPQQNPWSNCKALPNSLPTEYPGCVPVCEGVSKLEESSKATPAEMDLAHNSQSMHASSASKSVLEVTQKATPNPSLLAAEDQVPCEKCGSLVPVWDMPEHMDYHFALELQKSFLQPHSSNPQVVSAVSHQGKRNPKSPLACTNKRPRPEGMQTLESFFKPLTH
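Fluorescent replication assay: 50 nM final substrate added after a 15 min room-temperature compound preincubation with 10 nM enzyme. Signal taken at 0 min and again at 10 min.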
PI5P4Ka inh: qHTS for Inhibitors of phosphatidylinositol 5-phosphate 4-kinase (PI5P4K); Phosphatidylinositol 5-phosphate 4-kinase type-2 alpha (Homo sapiens), P48426; PI5P4Kalpha enzyme, ADP-Glo luminescence, 60 min; stronger effect = lower value; max response, %; 1.2% of 330,000 active; active = max response of -50% or lower; inconclusive = between -30% and -50%; inactive = -30% or higher; note: value at the top dose of about 77 µM; % is set by controls: 0 for no effect and ±100 for the full control effect
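ADP-Glo luminescence end-point read after a 60 min room-temperature kinase reaction of PI5P4Kalpha plus substrate, initiated with ATP at 5 microM final. Buffer: 0.038 M HEPES pH 7.4, EGTA, 0.1% CHAPS, 5% DMSO.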
Numbers without * were called inactive; ? = inconclusive; nt = no result given; ! = not active in a repeat; [ ] = another dose, or the depositor's remark. This is a sample that favours compounds with a hit; in the whole collection about 2.8% have one here. Unless noted, calls come from the whole dose curve; as a rule, active = well fitted curve in the direction sought with a large enough effect; inconclusive = small, poorly fitted or top-dose-only effect, or another doubt; inactive = no such curve, though single readings can be large; an effect the other way counts as inactive or inconclusive.

SMILES	POLK inh	POLB inh	WRN inhibitor	POLI inh	Pol eta inh	PI5P4Ka inh
COc1ccc(NC(=O)c2cc(-c3ccc(C)o3)nc3ccccc23)cc1OC	?	35.5µM*	-26.4%[57.1 µM]	?	?	-52.9*
C[C@@H]1NC(=O)[C@H](CC(N)=O)NC(=O)c2cc([N+](=O)[O-])cc(I)c2OCC[C@@H](C(=O)NC(CC(=O)O)C(N)=O)NC1=O (stereo partly specified)	79.4µM*	-21.3%	-11.7%	?	20µM*	-11.5
O=C(C1CCC1)N1CCCc2cc(S(=O)(=O)Nc3ccc(F)cc3)ccc21	-5.7%[60.1 µM]	16.3%	nt	-3.7%	-12.5%	nt
COC1=CC(=Cc2c(N)n3nc(CC(=O)N4CCCCC4)sc3nc2=O)C=C(OC)C1=O	?	16.9%	-9.8%[11.6 µM]	?	56.2µM*	-58.5*
Cc1cc(C)c2nc(N3C(=O)C(O)=C(C(=O)c4ccco4)C3c3ccco3)sc2c1 (stereo unspecified)	-21.0%	39.8µM*	-14.1%[11.6 µM]	35.5µM*	?	-53.4*
CCc1cc(/C=C/c2ccnc3ccccc23)ccc1N(C)C	-9.4%	nt	nt	30.2%	nt	nt
COc1cc(/C=C/c2cccc[n+]2C)ccc1OCC(=O)Nc1ccccc1C	5.9%	-22.1%	-0.8%	9.8%	0.1%	1.2
C#CCOCCOCCOCCNc1nc(N2CCOCC2)nc(N2CCN(C(=O)CCCCCCCCCCNC(=O)[C@H]([C@@H](C)CC)n3cc(CCCCN=C(N)N)nn3)CC2)n1	17.1%	nt	7.8%	3.0%	-23.6%	?
Cc1ccc2ncnc(NCc3ccco3)c2c1	-17.9%	nt	nt	?	nt	nt
COc1ccc(OC)c(-n2c(C)nc3cc(C(=O)O)ccc32)c1	-5.3%	16.6%	-4.8%[57.1 µM]	-4.7%	79.4µM*	-7.3
Nc1nonc1C(=O)NCCNCc1ccc(Cl)c(Cl)c1	9.0%	12.6%	nt	-8.8%	-12.3%	nt
NC(=S)NNC(=S)Nc1ccccc1	-9.1%	-0.5%	?	49.2%	1.3%	-70.2*
N#C/C(=C\c1c[nH]c2ccccc12)C(N)=O	-10.6%	-2.8%	-1.4%	6.2%	-23.4%	?
Cc1ccccc1Nc1n[nH]c(=S)s1	nt	nt	-2.8%	nt	-8.0%	?
OCc1ccc(O)c2ncccc12	2.3%	-1.8%	-1.2%	?	-12.0%	-12.2
CC(OC(=O)c1cccc(O)c1)C(=O)N(C)Cc1ccccc1 (stereo unspecified)	-3.0%	nt	-9.8%	13.6%	0.2%	-6.5
Cc1ccc(/C=C/C(=O)N2CCN(S(=O)(=O)c3cccs3)CC2)o1	-3.2%	1.5%	-7.3%	23.4%	-3.0%	-22.2
COc1ccc(/C=C/C(=O)c2c(O)ccc3c(C)cc(=O)oc23)cc1	-17.4%	-1.8%	-24.8%	17.8µM*	-15.9%	-4.1
CC(C)(C)n1ncc2c(=O)n(Cc3c(F)ccc(Cl)c3Cl)cnc21	-22.2%	nt	nt	8.9%	nt	nt
Cc1ccc(C(=O)C2=C(O)C(=O)N(Cc3ccco3)C2c2cccc(Br)c2)o1 (stereo unspecified)	-1.7%	79.4µM*	-8.3%	103.2%	-5.6%	-14.3
Cc1ccccc1NCCC(=O)Nc1ccc(Cl)cc1	-1.7%	1.4%	5.9%	13.5%	-10.0%	11.5
COc1ccccc1-c1csc(C(C)(O)c2cccc(F)c2)n1 (stereo unspecified)	nt	nt	-8.4%	nt	nt	19.4
COc1ccc(OC)c(Nc2nc(NCCCN(C)C)nc(N)c2[N+](=O)[O-])c1	?	35.5µM*	35.5µM*	31.6µM*	50.1µM*	-6.9
COc1ccc(-c2ccc3c(c2)S(=O)(=O)c2cccc(C(=O)NCc4cccc(OC(F)(F)F)c4)c2C3=O)cc1OC	11.0%	nt	4.1%	31.3%	-12.8%	4.2
COCc1c(Br)c(C)nc(OCC(=O)N/N=C/c2ccco2)c1C#N	-1.9%[60.1 µM]	17.8µM*	-12.0%	?	20.2%	-13.1
SMILES	POLK inh	POLB inh	WRN inhibitor	POLI inh	Pol eta inh	PI5P4Ka inh
CCCN(CC(=O)Nc1ccccc1C)C(=O)Cc1coc2cc(C)ccc12	-14.6%	39.8µM*	-28.9%	?	?	-26.0
CCOc1ccc(C2C(C(=O)Nc3ccccc3)=C(C)Nc3nc(-c4ccccc4Cl)nn32)cc1OC (stereo unspecified)	6.7%	28.5%	nt	2.0%	-16.3%	nt
Cc1c(C(=O)OCc2ccccc2)[nH]c2c1C(=O)CC(c1ccco1)C2 (stereo unspecified)	?	11.2µM*	50.1µM*	-92.7%	22.4µM*	-51.0*
O=[N+]([O-])c1cc(/C=N/O)ccc1SCc1ccccc1Cl	-24.2%	-1.6%	-23.9%	2.4%	-5.4%	nt
O=C(CSc1nc(-c2ccco2)nc2cc(=O)[nH]n12)Nc1ccccc1Cl	-25.2%	-31.8%	nt	?	-0.4%	nt
Cc1ccc(C(=O)OCC(=O)Nc2c(Cl)cc(S(N)(=O)=O)cc2Cl)o1	?	?	-4.1%[11.6 µM]	70.8µM*	4.3%	-8.4
CCOc1ccc(NC(=O)c2c(NCc3cccnc3)sc3c2CCCC3)cc1	-8.5%[60.1 µM]	-9.4%	nt	16.8%	-22.4%	nt
C#CCOCCOCCOCCNc1nc(N2CCN(C(=O)C(Cc3cc4ccccc4[nH]3)n3cc(C(N)Cc4ccc(O)cc4)nn3)CC2)nc(N2CCN(C(=O)C(Cc3cc4ccccc4[nH]3)n3cc(C(N)Cc4ccc(O)cc4)nn3)CC2)n1 (stereo unspecified)	-7.0%	1.7%	-12.3%	-8.1%	-14.6%	-91.6*
O=C(Nc1ccccn1)C1CCN(C(=O)c2ccc(Cl)cc2)CC1	nt	nt	11.8%	nt	-4.8%	5.7
COn1c2c(c3c4nonc4ccc31)CCCC2	-2.7%	-0.6%	-17.0%	22.4µM*	-6.4%	nt
Cc1ccc(C(=O)N/N=C/c2ccc([N+](=O)[O-])s2)cc1	-14.9%	28.2µM*	-15.0%	?	-5.0%	-19.2
NS(=O)(=O)c1ccc(N=Nc2c(O)c(C(=O)O)cc3ccccc23)cc1	-8.7%	35.5µM*	-9.2%[11.6 µM]	?	39.8µM*	-95.3*
COc1ccc(/C=C\c2nc(O)c([N+](=O)[O-])c(=O)[nH]2)cc1O	-8.3%	23.3%	?	12.1%	-13.8%	-74.1*
COc1ccc(C)cc1NC(=O)CN(C)S(=O)(=O)c1ccc2[nH]c(=O)oc2c1	0.0%	-0.3%	nt	28.6%	-8.8%	nt
